# DT40 TDP1 no CPT = qHTS for Inhibitors of human tyrosyl-DNA phosphodiesterase 1 (TDP1): qHTS in cells in absence of CPT. Potency, µM (doses to about 46.2 µM), inactives show at the highest dose activity change, negative = growth inhibition, most hits filed as inhibitors. DT40 Tdp1-/- hTDP1 cells, no CPT, ATP luminescence, 48 h. actives 15% (n = 420,000); note: % is set by controls: 0 for no effect and ±100 for the full control effect; nearly all actives have a fitted effect of over 55% in size
#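 DT40 Tdp1-/-;hTDP1 cells, no CPT (DMSO vehicle only), 400 cells/well; compounds pin-transferred; ≥48 hr, 37 °C; CellTiter-Glo 30 min RT dark, luminescence read.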
# TGFb SMAD3 inh = TGF-b pathway inhibition; HepG2 CAGA-GFP TGF-b/SMAD3 reporter, GFP fluorescence, 18 h; TGF-beta stimulated, 500 pg/mL final; AID 588855; actives 1.2% (n = 410,000); Potency, µM (titrated, usually from 46.1 µM), without a hit: at the highest dose activity, negative = inhibition, hits mostly inhibitors; note: % is set by controls: 0 for no effect and ±100 for the full control effect; nearly all actives have a fitted effect of over 65% in size
#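 TGF-beta reporter screen: HEPG2 CAGA-GFP, 1% FBS, 500 pg/mL TGF-beta final, 18 h; per-cell GFP summed per well; curves fitted and categorized by class.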
# HT1080NT lethal = kills 2HG-producing HT-1080-NT fibrosarcoma cells. actives 1.6% (n = 360,000). HT-1080-NT fibrosarcoma viability, CellTiter-Glo ATP luminescence, 48 h. Potency, µM (titrated, usually from 46.1 µM), for the others: top-dose activity, negative = less viability, actives largely listed as cytotoxic;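 note: NT is the 2HG producing partner of a matched IDH1 knockdown line; 0% = DMSO-treated cells and -100% = media-only wells without cells; nearly all actives have a fitted effect of over 55% in size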
#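 750 cells/well, RPMI + 5% FBS; 2 h settle, compound pin-transfer, 48 h at 37 degrees C. CellTiter-Glo 10 min RT, luminescence. Normalized to DMSO and media-only wells.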
# HT1080 IDH1KD tx = toxicity to HT-1080 IDH1 knockdown cells (counter line); HT-1080 IDH1 knockdown viability, ATP luminescence, 48 h; Potency, µM (top dose mostly 46.1 µM), without a hit: at the highest dose activity, negative = toxicity, hits mostly cytotoxic; actives 2% (n = 360,000);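 note: 0% = DMSO wells and -100% = cell-free medium wells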
#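 % activity derives from luminescence (CellTiter-Glo), normalised to DMSO and no-cell wells. HT-1080-IDH1KD cells, 750/well, had 48 h compound exposure at 37 °C.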
# HepG2 viability = counter-screen for TGF-b inhibitors: cytotoxicity in HepG2 cells; AID 588856; actives 0.76% (n = 410,000); Potency, µM (top dose mostly 46.1 µM), for the others: top-dose activity change, negative = cytotoxicity, hits mostly cytotoxic; HepG2 CAGA-GFP viability, ATP luminescence, 18 h
#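 CellTiter-Glo luminescence gave cytotoxicity after 18 hours at 37 degrees C. The cells were HepG2 CAGA-GFP in 1% FBS DMEM, stimulated with 500 pg/mL TGF-beta after compound addition. %Activity was normalised to no-cell wells (complete cell-killing) and DMSO (no toxicity), and curves were fitted and classified.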
# DT40 TDP1 CPT = DT40-hTDP1 cell growth loss with CPT. chicken DT40 Tdp1-/-;hTDP1 cells + 20 nM CPT, ATP luminescence, 48 h. Potency, µM (top dose mostly 46.2 µM), without a hit: at the top dose activity change, negative = growth inhibition, hits mostly inhibitors. actives 12% (n = 420,000). AID 686979; note: % is set by controls: 0 for no effect and ±100 for the full control effect; nearly all actives have a fitted effect of over 55% in size
#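 Chicken DT40 Tdp1-/- cells complemented with human TDP1, 400 cells/well, exposed to compounds plus 20 nM camptothecin for at least 48 h at 37 C; viability read as ATP content by CellTiter-Glo luminescence.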
# * marks the source's active call; other numbers are inactive results; ? = inconclusive; nt = not tested or not shown; ! = a repeat was not active. Sampled rows, rich in hits. Any-hit rate of the full collection: about 17%. Calls come from the whole dose curve; as a rule, active = well fitted curve in the direction sought with a large enough effect; inconclusive = small, poorly fitted or top-dose-only effect, or another doubt; inactive = no such curve, though single readings can be large; an effect the other way counts as inactive or inconclusive. Potency is the fitted concentration of half-maximal effect.
SMILES,DT40 TDP1 no CPT,TGFb SMAD3 inh,HT1080NT lethal,HT1080 IDH1KD tx,HepG2 viability,DT40 TDP1 CPT
CCCNc1nc2c(c(=O)n(C)c(=O)n2C)n1CCC(C)C,16µM*,-18%,-13%,-8%,-2%,16µM*
Cc1ccnc(NC(=O)COc2ccc(Cl)cc2)n1,-2%,?,6%,6%,-20%,-5%
NC(=S)NN=C1c2cc(Cl)ccc2-c2c1cc(Cl)cc2[N+](=O)[O-],?,?,7%,7%,2%,?
CCOC=C1C(=O)N(C(C)=O)c2cc(OC)c(OC)cc21,-17%,4%,-1%,13%,1%,?
Cc1ccc(S(=O)(=O)N(C)C)cc1NC(=O)COC(=O)c1ccc2ccccc2n1,7%,-13%,-1%,-1%,-7%,-1%
Cc1ccc(Cn2c(=N)c(C(=O)NCC3CCCO3)cc3c(=O)n4ccccc4nc32)cc1 (stereo unspecified),?,-3%,-2%,-20%,1%,?
CCCOc1ccc(N2CC(C(=O)NCCc3ccc(OC)c(OC)c3)CC2=O)cc1 (stereo unspecified),4%,-14%,2%,2%,0%,4%
CC(C)C[C@@H](COc1ccccc1)N1CCN(Cc2ccccc2)CCC1=O,?,?,0%,0%,-31%,?
COc1ccc(/C=N/NC(=O)c2[nH]c3ccc(Br)cc3c2-c2ccccc2)c(C(=O)O)c1OC,-12%,-28%,23µM*,23µM*,-9%,-5%
CCC1(c2ccc(F)cc2)NC(=O)N(CC(=O)NCc2ccc(F)cc2)C1=O (stereo unspecified),15%,-10%,-3%,-1%,7%,-21%
CC(C)CNC(=O)COC(=O)c1ccc2c(c1)C(=O)N(Cc1ccco1)C2=O,1%,22%,-1%,13%,-2%,11%
O=C(Nc1cccnc1Cl)C1=NN(c2ccccc2)C(=O)CC1,1%,-4%,-2%,-12%,-17%,?
CC(=O)c1ccc(N2CCN(C(=O)CCCCn3c(=O)[nH]c4ccsc4c3=O)CC2)cc1,23µM*,13%,nt,nt,-2%,13µM*
CCOc1ccc(-c2nonc2NC(=O)c2oc3c(C)c(C)ccc3c2C)cc1OCC,16µM*,?,nt,nt,-22%,15µM*
CCOC(=O)c1ccc(N2CCN(c3ccccc3F)CC2)c(NC(=O)Nc2cccc(OC)c2)c1,5.8µM*,-14%,-7%,-4%,-13%,13µM*
COc1ccc(-c2cc(C(=O)N(C)CC(=O)Nc3ccccc3C(F)(F)F)c3ccccc3n2)cc1OC,4.1µM*,4%,?,-28%,-28%,21µM*
CC(O)[C@@H]1NC(=O)[C@H](Cc2ccccc2)NC(=O)[C@H](C(C)O)NC(=O)[C@H](CCCCN)NC(=O)[C@H](Cc2c[nH]c3ccccc23)NC(=O)[C@H](Cc2ccccc2)NC(=O)[C@H](Cc2ccccc2)NC(=O)[C@H](CC(N)=O)NC(=O)[C@H](CCCCN)NC(=O)[C@@H](NC(=O)CNC(=O)[C@H](C)N)CSSC[C@@H](C(=O)O)NC(=O)[C@H](CO)NC1=O (stereo partly specified),-13%,nt,nt,nt,nt,-7%
CC(C)Cn1c(N2CCN(CC(=O)Nc3ccc(Cl)cc3)CC2)nc2ccccc21,21µM*,?,-7%,-23%,-32%,?
CCN(CC(=O)Nc1ccc(S(=O)(=O)N2CCCCC2)cc1)Cc1ccccc1,?,-16%,3%,-18%,-40%,12µM*
CC1CCc2cc(F)cc3c2N1C(=O)C(C(=O)Nc1cnccn1)C3=O (stereo unspecified),0.79µM*,0%,nt,nt,-25%,1µM*
CCOc1ccc(C2C(=O)N(C3CCCCCC3)CC(=O)N2CCC2=CCCCC2)cc1OC (stereo unspecified),16µM*,?,nt,nt,-30%,23µM*
O=C(/C=C/c1ccccc1Br)c1ccc2c(c1)OCO2,23µM*,?,?,?,-40%,21µM*
O=C(CSc1nc2ccccc2c(=O)n1Cc1ccco1)c1ccccc1,21µM*,-3%,-20%,?,-36%,16µM*
CC(C)CCn1c(Oc2ccc(Cl)cc2)nc2c1c(=O)n(C)c(=O)n2C,?,-5%,-1%,-5%,-22%,?
O=C(c1ccc(S(=O)(=O)Nc2ccccc2)cc1)N1CCC1,-20%,1%,5%,5%,7%,?
SMILES,DT40 TDP1 no CPT,TGFb SMAD3 inh,HT1080NT lethal,HT1080 IDH1KD tx,HepG2 viability,DT40 TDP1 CPT
Cc1ccc(S(=O)(=O)CCC(=O)Nc2nc(C(C)(C)C)cs2)cc1,?,-15%,-20%,?,18%,?
c1coc(CNc2nc3ccccc3s2)c1,2%,-30%,-13%,1%,-72%,1%
Cc1ccc(S(=O)(=O)N2CCN(C(=O)c3cc(S(=O)(=O)N(C)C)ccc3N3CCCC3)CC2)c(C)c1,16µM*,-15%,0%,-6%,-53%,?
COc1ccc(/C=N/Nc2ncnc3sc4c(c23)CCCC4)cc1OC,16µM*,-15%,?,?,5%,?
CCn1c(SCc2nc(-c3ccccc3)no2)nnc1-c1cccs1,-26%,-1%,-5%,0%,2%,?
CCc1ccccc1NC(=O)C(C)n1nc(-c2ccc(C)c(C)c2)ccc1=O (stereo unspecified),?,0%,nt,nt,-47%,23µM*
Cc1cc(C(=O)CSc2nc3ccc(Cl)cc3[nH]2)c(C)n1Cc1ccco1,18µM*,?,-12%,-17%,-5%,21µM*
CCCCOc1ccc(N2C(=O)C(C)CNC2=S)cc1 (stereo unspecified),7%,-8%,11%,4%,-13%,10%
CC(=O)/C=C1\N(C)c2ccc(C)cc2C1(C)C,5.2µM*,22%,-2%,-12%,0%,6.5µM*
COc1cn(-c2ccccc2)nc1C(=O)Nc1ccc(C)cc1Cl,?,-1%,-10%,-23%,-36%,-6%
OC(CSc1ccccc1Cl)CN1CCN(c2ccc(F)cc2)CC1 (stereo unspecified),23µM*,-2%,?,?,-29%,18µM*
CN1CCN(C(=O)C(=O)Nc2c3c(nn2-c2ccc(Cl)cc2)CSC3)CC1,1%,-7%,nt,nt,2%,0%
COc1cc(CC(=O)Nc2ccc3c(c2)CCC3)cc(OC)c1OC,12µM*,0%,-1%,-18%,-21%,9.2µM*
CCOc1ccc(N(CC)S(=O)(=O)c2cc(Br)cc3c2N(C(C)=O)C(C)C3)cc1 (stereo unspecified),7.3µM*,10µM*,nt,nt,-55%,21µM*
COCCCN(C(=S)Nc1cc(Cl)cc(Cl)c1)C(C)c1ccncc1 (stereo unspecified),?,?,0%,-13%,4%,?
Cc1ccc2nc(SCC(=O)N3CCCc4ccccc43)nc(=O)n2c1,-20%,4%,10%,3%,18%,-12%

# High-throughput results deposited in PubChem BioAssay by National Center for Advancing Translational Sciences (NCATS).
